Results: PMC12864922, “TDP-43 directly inhibits mRNA accumulation in neurites through modulation of mRNA stability”
Over roughly 9,900 sequences, “r (bound/input frequency ratio)” has its median near 0.7; the highest 2% begin near 6.5. What follows is part of a selection rich in the highest values, with near analogues and random picks from the rest.

B1: ENSMUSG00000031028.55|Tub (ssRNA)
RNA: GGGAGUUCUACAGUCCGACGAUCGCUUCGAUAUCCGCAUGCUAUGUGCCCCAAGGUCAACACACAUGCCCAGUCCUGGGUCAGUCCCCUGCUGCAGUGGUGUUAUCACACCGGAAAGCCUCUUCACCUGGAGGUACAGAGGGAGAGGAAGCACAAGCCUGGCUGCUGUGGCUCAGCCAUCCACUCAGCCUACGAGUCAGAGACAGUGGGUGUCCCGGGAAGCAGGGGUACAGUGAGUGUGUGUGUAUGUACAGGGCACUCAAGCUGUAUGUAGAAAAAGCUCUGGUGGUCAGCAGAAAGCACUCUCUUGCGGUCGCACUAGUGUGGAAUUCUCGGGUGUCAAGG
B2: ENSMUSG00000042529.483|Kcnj12 (ssRNA)
RNA: GGGAGUUCUACAGUCCGACGAUCGCUUCGAUAUCCGCAUGCUAUCUCUUUGAAUGCUACUGUGUUGAGAUGUGCGUCUCACUGGCCUCUGCCUGCCUCUCCCGCCUGCGGAGCACUUACACUUCCUGGGGCCCCUGCAGCUGGACCAUGUACAGGGCUCCCUGGGGCUUGUCCUCAGGGGCAGAGAAGGACAUGGUGGCAGCAGCACUGAGAACAGGAGCAUGGCCUCUCUCAGACCCCAGGGCAGUCAUUCAGUCUUUUCCAUGGACACUCCCCACCGCUCCACAUACUGCCUCCGCCUCAUCUCUUGCGGUCGCACUAGUGUGGAAUUCUCGGGUGUCAAGG
B3: ENSMUSG00000061578.627|Ksr2 (ssRNA)
RNA: GGGAGUUCUACAGUCCGACGAUCGCUUCGAUAUCCGCAUGCUAAGGGAGCAACCUAUAGGAAAUGCAAAGGCUUAGAGGGGACGGACAGCUCCCUGACCCUGGAUGGCCAGGAAUGGUGCUAGCUAGGGUGUGAGCCAAGCCCUUGAGGCUACUGUGAGUUAUGAGAUGUGUCCAACCCUCAGCCCACAGACUGCAUAUGCCCCAGGACAGCUGUGAAGGUGACCCAAUACAAAAUCGUAAACUAACUUAAAACCAUUAAGGGUUUUUGUUUUGUUGUUGUUUGCUGGCUUUUUGUUUUUUGGCUCUUGCGGUCGCACUAGUGUGGAAUUCUCGGGUGUCAAGG
B4: ENSMUSG00000042529.54|Kcnj12|94:101;234:238 (ssRNA)
RNA: GGGAGUUCUACAGUCCGACGAUCGCUUCGAUAUCCGCAUGCUAGCAAGGAGGUGACUUCUUGGGGUAGGGUUGCUCAGGAGUUAGGGACUCUGCUGGAGGCCUUAGGUGCAGGUCCCAGCCCCGGUGGGAGGAGGCACACAUACUACACUUCAUUGGUUUUUAACUUGGGCAAGACUGUUUACAAACAAAAACAAACAAACAAACAAUCAAAAAAAAAACCCACCCCACAAAACACAAGAAAACAUUAACAGGUGGUUCAAUUUUUAAAAUUCCUGCACACGGGACAGUUGGAAUUCUACUCACUCUUGCGGUCGCACUAGUGUGGAAUUCUCGGGUGUCAAGG

Molecular target: TDP-43 (Homo sapiens, UniProt Q13148 1-414)
Sequence (Q13148 whole entry): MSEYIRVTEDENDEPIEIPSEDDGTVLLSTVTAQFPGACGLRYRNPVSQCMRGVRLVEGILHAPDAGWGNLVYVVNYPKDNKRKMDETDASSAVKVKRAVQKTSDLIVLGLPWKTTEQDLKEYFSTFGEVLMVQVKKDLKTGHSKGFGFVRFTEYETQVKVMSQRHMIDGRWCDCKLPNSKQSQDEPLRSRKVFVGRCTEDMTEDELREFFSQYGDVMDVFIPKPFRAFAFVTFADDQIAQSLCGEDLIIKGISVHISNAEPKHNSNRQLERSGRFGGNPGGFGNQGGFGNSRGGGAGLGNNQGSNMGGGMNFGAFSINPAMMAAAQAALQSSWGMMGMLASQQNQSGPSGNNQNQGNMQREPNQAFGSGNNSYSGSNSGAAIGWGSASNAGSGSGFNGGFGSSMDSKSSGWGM
Experiment: RNA Bind-n-Seq with designed 260-mer pool; 25 mM Tris-HCl, 150 mM KCl, 3 mM MgCl2, BSA (printed 500 mg/mL), 20 units/mL SUPERase IN; pH not stated; 500 nM RNA pool, 1 h, 4 C; TDP-43 5, 50, 500 nM; high values mean tight binding
Details: protein: recombinant; tags: SBP (GST cleaved off with PreScission; pGEX-GST-SBP)
How it was run: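 The incubation lasted 1 h at 4 °C and used 500 nM of an in vitro-transcribed 260-nt 3′ UTR oligo pool with recombinant SBP-tagged TDP-43 at 5, 50 or 500 nM immobilized on streptavidin beads. It took place in 25 mM Tris-HCl, 150 mM KCl, 3 mM MgCl2, BSA and SUPERase IN. Bound RNA was washed, eluted with biotin, converted to cDNA, PCR-amplified and sequenced to give R, each oligo's normalized abundance in the bound sample divided by that in input. Two independent protein batches provided the duplicates.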

Row | Binder | binding signal
1 | B1 | 0.773 R (bound/input frequency ratio)
2 | B2 | 0.21 R (bound/input frequency ratio)
3 | B3 | 0.542 R (bound/input frequency ratio)
4 | B4 | 0.46 R (bound/input frequency ratio)
